# Laboratory results reported in PubChem BioAssay (EPA / NIEHS).
# Inconclusive results are not listed. The source holds several records for some structures; these can differ, active in one and inactive in another. Active and inactive are the calls of the source. How the source made its calls, unless noted: active means hit-call score of the fitted dose curve at least 0.9, where 1 is the maximum; inactive means score below 0.9. Starred links: 1 amine or outer side, 2 acyl side, 3 side chain; linkers in the order of their positions; H or OH if unused. Positions of bridges follow the written chain, without caps; N, C: chain ends. Non-standard residues stand in square brackets, D forms with d. Residues, ends and D or L forms follow the SMILES beside them. Adda = CO[C@@H](Cc1ccccc1)[C@@H](C)/C=C(C)/C=C/[C@H](N[*:1])[C@H](C)C(=O)[*:2]; dAsp(3S-Me) = C[C@H](C(=O)[*:3])[C@@H](N[*:1])C(=O)[*:2]; d(γGlu) = O=C(O)[C@@H](CCC(=O)[*:2])N[*:1]; NMeDha = C=C(NC)C(=O)O
# Tests used:
# [1] = CCTE_Shafer_MEA_dev_firing_rate_mean: CCTE's Neural Network Formation Assay for Mean Firing Rate, Shafer Lab (AID 2284031);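 on AC50: curve fitted for loss of firing so AC50 reflects decreased mean firing rate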
# Outline: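 Spike frequency (spikes/recording length, averaged over active electrodes) was recorded on days 5, 7, 9 and 12 and collapsed to AUC; rat cortical cultures received compound continuously over 12 days of network development.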
# [2] = CCTE_Shafer_MEA_dev_per_burst_spike_percent: CCTE's Neural Network Formation Assay for Percent of Spikes in a Burst, Shafer Lab (AID 2284032);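 on AC50: fitted as a decrease in burst spike percentage below DMSO baseline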
# Outline: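 Value is trapezoidal AUC over recordings on days 5, 7, 9 and 12 of the well-mean fraction of spikes falling in single-electrode bursts; rat cortical cultures exposed continuously from plating, treatment renewed DIV 5 and 9, fitted downward against DMSO.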
# [3] = CCTE_Shafer_MEA_dev_active_electrodes_number: CCTE's Neural Network Formation Assay for Number of Active Electrodes, Shafer Lab (AID 2284040; active means hit-call score of the fitted dose curve at least 0.9, where 1 is the maximum;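 on AC50: potency for loss of active electrodes versus DMSO so lower counts are hits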)
# Outline: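 Counts electrodes per well firing at least 5 spikes/min, recorded on days 5, 7, 9 and 12 in rat cortical cultures dosed continuously from plating (treatment refreshed DIV 5, 9). Value is the area under the curve over recordings, fitted downward relative to DMSO.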
# [4] = CCTE_Shafer_MEA_dev_bursting_electrodes_number: CCTE's Neural Network Formation Assay for Number of Bursting Electrodes, Shafer Lab (AID 2284043; active means hit-call score of the fitted dose curve at least 0.9, where 1 is the maximum;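 on AC50: potency is for loss of bursting electrodes relative to DMSO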)
# Outline: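 Number of electrodes reaching ≥1 burst every 2 min was recorded at DIV 5, 7, 9 and 12 and collapsed as trapezoidal area under the curve. Cultures were rat cortical neurons on MEA plates, dosed continuously from plating with medium and treatment refreshed on DIV 5 and 9.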
# [5] = CCTE_Shafer_MEA_dev_per_burst_interspike_interval: CCTE's Neural Network Formation Assay for Burst Interspike Interval, Shafer Lab (AID 2284044);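 on AC50: potency for a decrease of within-burst interspike interval below DMSO level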
# Outline: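 Primary rat cortical neurons on 48-well MEA plates, exposed from day 0 through day 12, treatment renewed at DIV 5 and 9. Within-burst interspike interval recorded days 5, 7, 9, 12, well-averaged, summarised as AUC; negative fit versus DMSO.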
# [6] = CCTE_Shafer_MEA_dev_burst_duration_mean: CCTE's Neural Network Formation Assay for Mean Burst Duration, Shafer Lab (AID 2284045);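 on AC50: curve fitted for loss meaning shorter burst duration than DMSO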
# Outline: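 Mean single-electrode burst duration (first to last spike), averaged over bursting electrodes per well, then integrated as area-under-curve across recordings at days 5, 7, 9 and 12. Rat cortical cultures on MEAs, compound present from plating, refreshed at feeds.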
# [7] = CCTE_Shafer_MEA_dev_interburst_interval_mean: CCTE's Neural Network Formation Assay for Mean Interburst Interval, Shafer Lab (AID 2284046);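 further: well-mean interburst interval of bursting electrodes as AUC over four recording days; curve fitted for decrease in interburst interval relative to DMSO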
# Outline: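 Developing rat cortical networks on 48-well MEAs receive compound from the day of plating. Burst intervals from each active electrode are averaged per well, and AUC over the recording days is fitted in the negative direction against DMSO.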
# [8] = CCTE_Shafer_MEA_dev_inter_network_spike_interval_mean: CCTE's Neural Network Formation Assay for Mean Inter-network Spike Interval, Shafer Lab (AID 2284047);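 on AC50: potency for a decrease in mean inter-network spike interval below DMSO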
# Outline: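 Rat cortical cultures, 1.5 x 10^5 cells/well on 48-well MEA plates; continuous exposure days 0–12, medium and compound refreshed DIV 5, 9. Mean time between consecutive network-spike peaks; AUC across DIV 5/7/9/12; DMSO baseline, negative fitting direction.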
# [9] = CCTE_Shafer_MEA_dev_network_spike_number: CCTE's Neural Network Formation Assay for Number of Network Spikes, Shafer Lab (AID 2284048);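 further: synchronized bursts across electrodes counted on days 5 7 9 12 and integrated as AUC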;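 on AC50: fit as a loss of signal meaning fewer network spikes than DMSO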
# Outline: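 Number of network spikes (coordinated firing across electrodes) recorded on days 5, 7, 9 and 12 and summarised as area under the curve. Rat cortical cultures on MEA, continuous compound exposure with full medium/treatment exchange at DIV 5 and 9.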
# [10] = CCTE_Shafer_MEA_dev_network_spike_peak: CCTE's Neural Network Formation Assay for Mean Number of Electrodes in Network Spike, Shafer Lab (AID 2284049);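 on AC50: fitted for loss of signal meaning fewer electrodes in network spikes than DMSO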
# Outline: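 Rat cortical primary culture, 1.5 x 10^5 cells/well, 48-well MEA (16 electrodes/well). Dosing day 0 through DIV 12, full media/compound exchange DIV 5, 9. AxIS adaptive spike detection; AUC over days 5/7/9/12; loss-of-signal vs DMSO.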
# [11] = CCTE_Shafer_MEA_dev_spike_duration_mean: CCTE's Neural Network Formation Assay for Mean Spike Duration, Shafer Lab (AID 2284051);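 further: mean network spike duration pooled as area under curve over DIV 5 to 12 recordings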;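 on AC50: potency for a decrease in mean network spike duration versus DMSO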
# Outline: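 Readout is the average length of network spikes, clustered firing across electrodes, summed over DIV 5, 7, 9 and 12 as area under the curve. Neurons from rat cortex developed networks on MEA plates under continuous 12-day exposure.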
# [12] = CCTE_Shafer_MEA_dev_network_spike_duration_std: CCTE's Neural Network Formation Assay for Standard Deviation of Network Spike Duration, Shafer Lab (AID 2284052);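 further: hits are decreases in network spike duration SD versus DMSO vehicle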
# Outline: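 Read-out is the trapezoidal area-under-the-curve across recordings made on days 5, 7, 9 and 12, fitted in the negative direction against DMSO baseline. Neurons were primary rat cortical cells treated from day 0, with treatment renewed at each feed.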
# [13] = CCTE_Shafer_MEA_dev_per_network_spike_spike_number_mean: CCTE's Neural Network Formation Assay for Mean Number of Spikes in a Network Spike, Shafer Lab (AID 2284053);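 on AC50: fitted as decrease in spikes per network spike relative to DMSO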
# Outline: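 Continuous twelve-day exposure of developing rat cortical networks grown over 16 microelectrodes per well; spontaneous firing is captured at four time points, and the per-network-spike spike number is integrated over development by trapezoidal AUC.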
# [14] = CCTE_Shafer_MEA_dev_per_network_spike_spike_percent: CCTE's Neural Network Formation Assay for Percent of Spikes in a Network Spike, Shafer Lab (AID 2284054)
# Outline: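 Metric: fraction of spikes falling in a 0.05 s window at network-spike peaks. Recordings were made on days 5, 7, 9 and 12 and collapsed by trapezoidal AUC. Cultures were rat cortical neurons on MEA plates, dosed continuously from plating, re-dosed at media changes.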
# [15] = CCTE_Shafer_MEA_dev_AB: CCTE's Alamar Blue Assay for Cytotoxicity in the Neural Network Formation Assay, Shafer Lab (AID 2284083; active means hit-call score of the fitted dose curve at least 0.9, where 1 is the maximum;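 further: resazurin reduction fluorescence as viability of cultured neurons; twelve days of exposure from plating with re-dosing on DIV 5 and 9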)
# Outline: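 Fluorescent resazurin reduction serves as the viability read-out, with DMSO as negative control and baseline. Cells were primary rat cortical neurons grown on MEA plates and dosed from day 0 to day 12, treatment renewed on DIV 5 and 9.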
# [16] = CCTE_Shafer_MEA_dev_mutual_information_norm: CCTE's Neural Network Formation Assay for Mutual Information Normalization, Shafer Lab (AID 2284091);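 on AC50: mutual information between electrodes summarised as area under curve across four recording days; potency is for a decrease in mutual information relative to DMSO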
# Outline: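 Shared information across electrodes, tracked on days 5, 7, 9 and 12 of network development and collapsed as trapezoidal area under the curve. Rat cortical cultures were treated continuously from plating, with treatment renewed at feeds on DIV 5 and 9; DMSO baseline, negative-direction fit.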
# [17] = CCTE_Shafer_MEA_dev_correlation_coefficient_mean: CCTE's Neural Network Formation Assay for Mean Correlation Coefficient, Shafer Lab (AID 2284093);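 on AC50: well mean pairwise spike train correlation integrated as AUC over recording days 5 to 12; potency fitted for loss of correlation relative to DMSO vehicle wells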
# Outline: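 Read-out: well-mean correlation coefficient of spike trains between electrode pairs, collapsed over four recording days as trapezoidal area-under-the-curve. Developing rat cortical neuron networks grown on MEAs received test chemical continuously from plating.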
# [18] = CCTE_Harrill_HTTr_Viability_MCF7: CCTE's 6-hour Cell Viability Assessment for the High-Throughput Transcriptomics (HTTr) Platform, in MCF-7 cells cultured in DMEM + 10% fetal bovine serum, Harrill Lab (AID 2284010)
# Outline: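 Propidium iodide exclusion, imaged by high-content analysis, gauged viability after a six-hour exposure across eight concentrations. Cells were MCF-7 grown in DMEM with 10% fetal bovine serum; fits run in both directions against DMSO.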
# [19] = UKN2_HCS_IMR90_neural_migration: University of Konstanz (UKN) Leist Lab Neural Crest Cell Migration Assay in human induced IMR90 Pluripotent Stem Cells (UKN2) (AID 2284204); settings: actives raise or lower the signal
# Outline: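 High-content imaging of calcein-AM and Hoechst stained cells quantifies migration into a stopper-defined gap after 24 h compound exposure. Neural crest cells from IMR90 iPSC migrated 24 h in EGF/FGF N2-S medium before dosing; DMSO baseline.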
# [20] = UKN2_HCS_IMR90_cell_viability: Viability Assessment in the University of Konstanz (UKN) Leist Lab Neural Crest Cell Migration Assay in human induced IMR90 Pluripotent Stem Cells (UKN2) (AID 2284233);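 further: cells exposed to compound for 24 h after a 24 h migration phase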
# Outline: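 After calcein-AM/Hoechst staining, viability is quantified by high-content fluorescence imaging, relative to DMSO, in iPSC (IMR90)-derived neural crest cells. Exposure lasts 24 h, starting after a 24 h migration period on PLO/laminin/fibronectin coating.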
smiles,measurement,setting,value
CP(=O)(O)CC[C@H](N)C(=O)O,outcome,[1],inactive
same,outcome,[2],inactive
same,outcome,[3],inactive
same,outcome,[4],inactive
same,outcome,[5],inactive
same,outcome,[6],inactive
same,outcome,[7],inactive
same,outcome,[8],inactive
same,outcome,[9],inactive
same,outcome,[10],inactive
same,outcome,[11],inactive
same,outcome,[12],inactive
same,outcome,[13],inactive
same,outcome,[14],inactive
same,outcome,[15],inactive
same,outcome,[16],inactive
same,outcome,[17],inactive
C[C@H](N)Cc1ccccc1,outcome,[1],inactive
same,outcome,[2],inactive
same,outcome,[3],inactive
same,outcome,[4],inactive
same,outcome,[5],inactive
same,outcome,[6],inactive
same,outcome,[7],inactive
same,outcome,[8],inactive
same,outcome,[9],inactive
same,outcome,[10],inactive
same,outcome,[11],inactive
same,outcome,[12],inactive
same,outcome,[13],inactive
same,outcome,[14],inactive
same,outcome,[16],inactive
same,outcome,[17],inactive
C=C1C(=O)N[C@H](C)C(=O)N[C@H](CC(C)C)C(=O)N[C@@H](C(=O)O)[C@H](C)C(=O)N[C@@H](CCCN=C(N)N)C(=O)N[C@@H](/C=C/C(C)=C/[C@H](C)[C@H](Cc2ccccc2)OC)[C@H](C)C(=O)N[C@@H](C(=O)O)CCC(=O)N1C (R[Adda][d(γGlu)][NMeDha][dA][dL][dAsp(3S-Me)]-OH; lactam N-7),outcome,[18],inactive
O=C1CCO1,outcome,[18],inactive
CCOP(=O)(O)OCC,outcome,[18],inactive
O=C(O)CCCOC(=O)c1ccccc1C(=O)O,outcome,[18],inactive
CP(=O)(O)CCC(N)C(=O)O (stereo unspecified),outcome,[1],inactive
same,outcome,[2],inactive
same,outcome,[3],inactive
same,outcome,[5],inactive
same,outcome,[6],inactive
same,outcome,[7],inactive
same,outcome,[8],inactive
same,outcome,[9],inactive
same,outcome,[10],inactive
same,outcome,[11],inactive
same,outcome,[12],inactive
same,outcome,[13],inactive
same,outcome,[14],inactive
same,outcome,[16],inactive
same,outcome,[17],inactive
same,outcome,[19],inactive
same,outcome,[20],inactive
CC1(C)[C@@H](C=C(Cl)Cl)[C@@H]1C(=O)O[C@@H](C#N)c1ccc(F)c(Oc2ccccc2)c1,AC50,[1],5.76 µM (active)
same,AC50,[2],15 µM (active)
same,AC50,[3],10.2 µM (active)
same,AC50,[4],15 µM (active)
same,outcome,[5],inactive
same,outcome,[6],inactive
same,outcome,[7],inactive
same,outcome,[8],inactive
same,outcome,[9],inactive
same,AC50,[10],11.8 µM (active)
same,AC50,[11],6.21 µM (active)
same,outcome,[12],inactive
same,AC50,[13],5.82 µM (active)
same,AC50,[14],15 µM (active)
same,outcome,[15],inactive
same,AC50,[16],2.39 µM (active)
same,AC50,[17],5.16 µM (active)
O=S1OC[C@@H]2[C@H](CO1)[C@]1(Cl)C(Cl)=C(Cl)[C@]2(Cl)C1(Cl)Cl (stereo partly specified),outcome,[18],inactive
Cn1nc(C(F)(F)F)c(CS(=O)(=O)C2=NOC(C)(C)C2)c1OC(F)F,AC50,[1],91.6 µM (active)
same,AC50,[2],80.9 µM (active)
same,AC50,[3],73.6 µM (active)
same,AC50,[4],87.5 µM (active)
same,AC50,[5],26.3 µM (active)
same,outcome,[6],inactive
same,outcome,[7],inactive
same,outcome,[8],inactive
same,outcome,[9],inactive
same,AC50,[10],50 µM (active)
same,AC50,[11],31.2 µM (active)
same,outcome,[12],inactive
same,AC50,[13],50 µM (active)
same,outcome,[14],inactive
same,AC50,[15],68.9 µM (active)
same,outcome,[16],inactive
same,AC50,[17],32.7 µM (active)
same,outcome,[19],inactive
same,outcome,[20],inactive
C/C(=C/C=C/[C@@H](C)C(=O)O)[C@H]1CN[C@H](C(=O)O)[C@H]1CC(=O)O,AC50,[1],0.068 µM (active)
same,outcome,[1],inactive
same,AC50,[2],2.06 µM (active)
same,outcome,[2],inactive
same,AC50,[3],0.97 µM (active)
same,outcome,[3],inactive
same,AC50,[4],1.28 µM (active)
same,outcome,[4],inactive
same,AC50,[5],1.33 µM (active)
same,outcome,[5],inactive
same,AC50,[6],0.992 µM (active)
same,outcome,[6],inactive
same,AC50,[7],0.0322 µM (active)
same,outcome,[7],inactive
same,AC50,[8],0.16 µM (active)
same,outcome,[8],inactive
same,AC50,[9],0.0218 µM (active)
same,outcome,[9],inactive
same,AC50,[10],1.83 µM (active)
same,outcome,[10],inactive
same,AC50,[11],1.13 µM (active)
same,outcome,[11],inactive
same,AC50,[12],0.259 µM (active)
same,outcome,[12],inactive
same,AC50,[13],1.05 µM (active)
same,outcome,[13],inactive
same,AC50,[14],2.33 µM (active)
same,outcome,[14],inactive
same,outcome,[15],inactive
same,AC50,[16],0.0507 µM (active)
same,outcome,[16],inactive
same,AC50,[17],1.56 µM (active)
same,outcome,[17],inactive
same,outcome,[19],inactive
same,outcome,[20],inactive
